This is an account of results in paper PMC7862700, “An all-to-all approach to the identification of sequence-specific readers for epigenetic DNA modifications on cytosine”.

Common to all, as to experiment: DAPPL (digital affinity profiling via proximity ligation, sequencing); 10 mM Tris-HCl pH 7.5, 50 mM NaCl, 1 mM DTT, 4% glycerol, room temperature, 30 min; GST-TFs on glutathione beads, 16-mer random dsDNA library, 0.1% formaldehyde crosslink after washing; high values mean tight binding
In one experiment the target is T1, FLI1 (Homo sapiens, UniProt Q01543 1-452).
T1 sequence: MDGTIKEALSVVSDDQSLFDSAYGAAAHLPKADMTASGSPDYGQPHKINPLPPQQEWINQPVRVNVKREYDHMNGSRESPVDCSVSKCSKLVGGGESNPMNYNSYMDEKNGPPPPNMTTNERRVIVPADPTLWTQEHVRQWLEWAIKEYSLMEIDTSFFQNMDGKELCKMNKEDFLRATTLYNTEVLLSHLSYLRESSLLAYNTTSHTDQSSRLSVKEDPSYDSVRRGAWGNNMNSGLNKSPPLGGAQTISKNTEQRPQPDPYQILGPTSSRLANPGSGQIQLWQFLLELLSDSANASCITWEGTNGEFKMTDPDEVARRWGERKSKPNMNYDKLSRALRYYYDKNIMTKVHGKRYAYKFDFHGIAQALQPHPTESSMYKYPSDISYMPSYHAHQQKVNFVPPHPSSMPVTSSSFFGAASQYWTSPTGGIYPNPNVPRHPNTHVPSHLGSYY
As to conditions: protein: recombinant; tags: N-terminal GST; dsDNA, one strand shown. The method, boiled down: (§1)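 Beads coated with glutathione captured GST-fused human transcription factors that had been expressed in yeast, and the factors were then given DNA barcodes and pooled with a tag-only sample. The pools were incubated with 200 nmole of a random double-stranded 16-mer DNA library in Tris/NaCl/DTT/glycerol buffer for 30 min at room temperature, washed, crosslinked with 0.1% formaldehyde and proximity-ligated with BsaI/T4 ligase at 37 °C for 1 h. PCR amplification and Illumina NextSeq500 sequencing came last. Binding signal is each hexamer's read frequency for a factor divided by its frequency for the tag-only sample.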

In the next experiment the target is T2, ELK1 (Homo sapiens, UniProt P19419 1-428).
T2 sequence: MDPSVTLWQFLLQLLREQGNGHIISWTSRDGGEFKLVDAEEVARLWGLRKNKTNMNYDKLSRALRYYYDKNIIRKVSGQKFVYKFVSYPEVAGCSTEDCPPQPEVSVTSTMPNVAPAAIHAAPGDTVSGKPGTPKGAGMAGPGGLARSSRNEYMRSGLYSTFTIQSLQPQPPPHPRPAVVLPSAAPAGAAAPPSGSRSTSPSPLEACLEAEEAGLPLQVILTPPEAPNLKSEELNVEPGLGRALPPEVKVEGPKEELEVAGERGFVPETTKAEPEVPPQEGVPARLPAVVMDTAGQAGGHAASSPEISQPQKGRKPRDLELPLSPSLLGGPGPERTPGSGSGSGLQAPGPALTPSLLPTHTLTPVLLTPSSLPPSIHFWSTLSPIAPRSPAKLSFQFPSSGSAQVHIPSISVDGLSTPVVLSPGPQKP
The note with it: protein: recombinant; tags: N-terminal GST; dsDNA, one strand shown. The method, boiled down: as §1

The next experiment has as its target T3, GABPA (Homo sapiens, UniProt Q06546 1-454).
T3 sequence: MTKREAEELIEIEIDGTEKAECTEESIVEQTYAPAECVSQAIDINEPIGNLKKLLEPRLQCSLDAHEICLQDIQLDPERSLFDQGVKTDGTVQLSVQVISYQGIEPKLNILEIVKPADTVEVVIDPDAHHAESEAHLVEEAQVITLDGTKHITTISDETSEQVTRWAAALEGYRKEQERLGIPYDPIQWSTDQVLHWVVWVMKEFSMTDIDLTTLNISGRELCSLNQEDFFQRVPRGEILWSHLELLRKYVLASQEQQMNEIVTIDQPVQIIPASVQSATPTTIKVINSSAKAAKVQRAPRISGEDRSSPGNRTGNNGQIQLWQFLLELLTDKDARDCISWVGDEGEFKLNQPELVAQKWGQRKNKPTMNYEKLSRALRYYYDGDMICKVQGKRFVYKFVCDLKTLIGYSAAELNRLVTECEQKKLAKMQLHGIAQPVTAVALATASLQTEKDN
As to conditions: protein: recombinant; tags: N-terminal GST; dsDNA, one strand shown. Put shortly:
as §1

The target in a further experiment is T4, ERG (Homo sapiens, UniProt P11308 1-479).
T4 sequence: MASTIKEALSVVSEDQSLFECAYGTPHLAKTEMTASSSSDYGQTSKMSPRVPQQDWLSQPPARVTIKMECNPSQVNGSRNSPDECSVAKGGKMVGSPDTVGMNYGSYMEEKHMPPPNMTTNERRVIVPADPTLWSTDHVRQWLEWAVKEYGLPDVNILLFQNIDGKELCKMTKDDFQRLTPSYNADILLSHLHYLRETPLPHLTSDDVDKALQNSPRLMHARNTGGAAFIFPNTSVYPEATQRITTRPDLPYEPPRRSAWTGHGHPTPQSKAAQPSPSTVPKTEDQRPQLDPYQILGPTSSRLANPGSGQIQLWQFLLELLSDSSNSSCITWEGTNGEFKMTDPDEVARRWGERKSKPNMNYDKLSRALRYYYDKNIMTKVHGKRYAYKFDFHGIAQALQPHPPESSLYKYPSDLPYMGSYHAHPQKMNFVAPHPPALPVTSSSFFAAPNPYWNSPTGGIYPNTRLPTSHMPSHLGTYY
The note with it: protein: recombinant; tags: N-terminal GST; dsDNA, one strand shown. The method, boiled down: as §1

In the next experiment the target is ELF1 (Homo sapiens, UniProt P32519 1-619). The note with it: protein: recombinant; tags: N-terminal GST; dsDNA, one strand shown. Put shortly:
as §1

The target of the next experiment is SPI1 (Homo sapiens, UniProt P17947 1-270). As to conditions: protein: recombinant; tags: N-terminal GST; dsDNA, one strand shown. The method, boiled down:
as §1

Another experiment has as its target SPIB (Homo sapiens, UniProt Q01892 1-262). The note with it: protein: recombinant; tags: N-terminal GST; dsDNA, one strand shown. Put shortly: as §1
The next experiment addresses ETV5 (Homo sapiens, UniProt P41161 1-510). As to conditions: protein: recombinant; tags: N-terminal GST; dsDNA, one strand shown. Put shortly: as §1
The target in the next experiment is HSF1 (Homo sapiens, UniProt Q00613 1-529). As to conditions: protein: recombinant; tags: N-terminal GST; chain copies: 3; dsDNA, one strand shown. Put shortly: as §1
HSF1, sequence (Q00613 whole entry): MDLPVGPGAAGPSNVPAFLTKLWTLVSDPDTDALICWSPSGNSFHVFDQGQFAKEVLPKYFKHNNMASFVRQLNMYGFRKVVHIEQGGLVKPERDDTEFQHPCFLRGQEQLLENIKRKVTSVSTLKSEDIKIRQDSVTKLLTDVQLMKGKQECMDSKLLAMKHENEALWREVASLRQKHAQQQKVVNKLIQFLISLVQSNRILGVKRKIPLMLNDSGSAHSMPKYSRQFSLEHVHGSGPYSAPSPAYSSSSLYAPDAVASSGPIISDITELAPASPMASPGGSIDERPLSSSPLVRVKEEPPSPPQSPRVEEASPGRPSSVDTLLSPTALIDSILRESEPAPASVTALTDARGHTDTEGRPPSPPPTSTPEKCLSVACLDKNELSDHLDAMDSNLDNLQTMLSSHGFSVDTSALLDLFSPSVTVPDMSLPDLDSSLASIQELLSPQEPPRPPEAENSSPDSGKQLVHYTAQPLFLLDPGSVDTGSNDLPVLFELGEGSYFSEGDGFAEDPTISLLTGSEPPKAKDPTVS
Another experiment deals with ELF4 (Homo sapiens, UniProt Q99607 1-663). The note with it: protein: recombinant; tags: N-terminal GST; dsDNA, one strand shown. Put shortly: as §1
ELF4, sequence (Q99607 whole entry): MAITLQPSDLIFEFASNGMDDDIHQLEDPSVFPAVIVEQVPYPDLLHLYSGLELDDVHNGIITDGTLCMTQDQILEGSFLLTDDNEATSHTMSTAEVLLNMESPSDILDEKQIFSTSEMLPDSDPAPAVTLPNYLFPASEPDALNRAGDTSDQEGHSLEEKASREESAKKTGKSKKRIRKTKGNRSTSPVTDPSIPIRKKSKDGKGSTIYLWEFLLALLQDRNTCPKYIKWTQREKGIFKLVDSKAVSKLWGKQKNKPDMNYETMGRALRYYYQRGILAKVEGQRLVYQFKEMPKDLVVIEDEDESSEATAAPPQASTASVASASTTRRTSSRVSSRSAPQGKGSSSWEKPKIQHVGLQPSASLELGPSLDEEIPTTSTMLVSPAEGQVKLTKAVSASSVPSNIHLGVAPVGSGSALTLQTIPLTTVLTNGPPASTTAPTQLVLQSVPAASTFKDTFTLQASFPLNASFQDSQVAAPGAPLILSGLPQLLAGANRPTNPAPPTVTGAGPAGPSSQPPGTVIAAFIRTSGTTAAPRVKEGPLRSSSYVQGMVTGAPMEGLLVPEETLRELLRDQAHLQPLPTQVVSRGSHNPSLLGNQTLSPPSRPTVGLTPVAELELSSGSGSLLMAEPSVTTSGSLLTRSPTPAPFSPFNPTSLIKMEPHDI
The target of a further experiment is T5, ELK4 (Homo sapiens, UniProt P28324-2 1-405).
T5 sequence: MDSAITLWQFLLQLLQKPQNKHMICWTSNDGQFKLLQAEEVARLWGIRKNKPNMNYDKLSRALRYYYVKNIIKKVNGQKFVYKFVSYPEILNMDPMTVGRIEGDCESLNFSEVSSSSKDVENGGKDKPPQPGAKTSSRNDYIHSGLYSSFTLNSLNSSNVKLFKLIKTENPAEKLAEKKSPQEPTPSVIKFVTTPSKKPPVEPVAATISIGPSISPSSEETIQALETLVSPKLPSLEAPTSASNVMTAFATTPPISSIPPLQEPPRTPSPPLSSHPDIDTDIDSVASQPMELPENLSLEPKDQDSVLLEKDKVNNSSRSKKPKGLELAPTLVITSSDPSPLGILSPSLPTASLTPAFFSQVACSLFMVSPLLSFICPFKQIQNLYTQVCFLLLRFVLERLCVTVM
The note with it: protein: recombinant; tags: N-terminal GST; dsDNA, one strand shown. Put shortly:
as §1

A further experiment deals with T6, ETV2 (Homo sapiens, UniProt O00321 1-342).
T6 sequence: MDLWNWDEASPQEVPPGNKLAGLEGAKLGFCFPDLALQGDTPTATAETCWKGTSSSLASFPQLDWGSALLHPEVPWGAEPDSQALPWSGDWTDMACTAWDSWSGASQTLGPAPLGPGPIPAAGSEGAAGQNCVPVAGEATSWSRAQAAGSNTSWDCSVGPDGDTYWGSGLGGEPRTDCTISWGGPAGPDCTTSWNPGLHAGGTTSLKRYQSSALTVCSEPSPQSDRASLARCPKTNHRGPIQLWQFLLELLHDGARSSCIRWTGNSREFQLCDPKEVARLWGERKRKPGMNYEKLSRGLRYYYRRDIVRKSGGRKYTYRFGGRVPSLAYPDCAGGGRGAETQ
As to conditions: protein: recombinant; tags: N-terminal GST; dsDNA, one strand shown. The method, boiled down: as §1

The next experiment concerns the target T7, ELF3 (Homo sapiens, UniProt P78545 1-371).
T7 sequence: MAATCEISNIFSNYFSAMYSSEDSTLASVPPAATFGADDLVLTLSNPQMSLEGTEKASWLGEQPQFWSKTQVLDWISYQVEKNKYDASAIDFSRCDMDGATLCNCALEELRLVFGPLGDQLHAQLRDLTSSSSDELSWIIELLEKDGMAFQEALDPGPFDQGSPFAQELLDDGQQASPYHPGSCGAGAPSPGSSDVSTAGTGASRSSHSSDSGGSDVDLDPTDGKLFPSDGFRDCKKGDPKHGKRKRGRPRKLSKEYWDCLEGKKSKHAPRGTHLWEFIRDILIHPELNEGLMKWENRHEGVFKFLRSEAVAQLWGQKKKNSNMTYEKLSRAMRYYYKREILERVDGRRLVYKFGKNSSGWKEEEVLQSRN
As to conditions: protein: recombinant; tags: N-terminal GST; dsDNA, one strand shown. Put shortly:
as §1

A further experiment has as its target CRX (Homo sapiens, UniProt O43186 1-299). As to conditions: protein: recombinant; tags: N-terminal GST; dsDNA, one strand shown. The method, boiled down: as §1
In the next experiment the target is ETV1 (Homo sapiens, UniProt P50549 1-477). As to conditions: protein: recombinant; tags: N-terminal GST; dsDNA, one strand shown. Put shortly:
as §1

ELF1, sequence (P32519 whole entry): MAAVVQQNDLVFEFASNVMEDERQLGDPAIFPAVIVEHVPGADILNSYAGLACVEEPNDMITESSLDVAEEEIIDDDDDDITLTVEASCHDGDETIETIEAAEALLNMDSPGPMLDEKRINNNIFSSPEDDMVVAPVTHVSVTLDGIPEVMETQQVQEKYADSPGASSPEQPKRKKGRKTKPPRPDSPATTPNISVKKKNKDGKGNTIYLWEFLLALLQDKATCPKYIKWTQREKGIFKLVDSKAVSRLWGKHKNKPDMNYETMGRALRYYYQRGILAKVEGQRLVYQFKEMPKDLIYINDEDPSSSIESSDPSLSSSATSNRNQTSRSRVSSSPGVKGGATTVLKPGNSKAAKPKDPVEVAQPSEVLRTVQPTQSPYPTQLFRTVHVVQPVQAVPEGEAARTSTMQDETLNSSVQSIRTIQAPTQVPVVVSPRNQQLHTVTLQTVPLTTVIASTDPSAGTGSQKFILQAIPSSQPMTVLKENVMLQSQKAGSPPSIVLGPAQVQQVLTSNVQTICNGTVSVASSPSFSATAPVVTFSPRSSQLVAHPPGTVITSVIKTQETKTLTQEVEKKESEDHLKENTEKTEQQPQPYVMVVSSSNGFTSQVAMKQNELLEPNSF
ETV5, sequence (P41161 whole entry): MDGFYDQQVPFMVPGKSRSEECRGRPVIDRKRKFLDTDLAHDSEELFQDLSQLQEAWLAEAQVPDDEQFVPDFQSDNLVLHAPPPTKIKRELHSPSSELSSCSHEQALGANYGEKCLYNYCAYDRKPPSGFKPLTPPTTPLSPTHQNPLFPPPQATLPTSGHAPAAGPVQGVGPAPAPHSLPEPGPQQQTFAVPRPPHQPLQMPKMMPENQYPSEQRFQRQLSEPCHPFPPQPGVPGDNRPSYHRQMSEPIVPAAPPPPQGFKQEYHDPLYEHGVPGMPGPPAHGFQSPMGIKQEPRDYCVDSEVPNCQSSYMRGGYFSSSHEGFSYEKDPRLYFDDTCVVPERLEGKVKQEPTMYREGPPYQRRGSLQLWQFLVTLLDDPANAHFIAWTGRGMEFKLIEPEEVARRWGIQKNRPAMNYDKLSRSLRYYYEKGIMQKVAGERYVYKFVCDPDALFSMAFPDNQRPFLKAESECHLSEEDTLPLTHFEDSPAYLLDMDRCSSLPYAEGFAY
CRX, sequence (O43186 whole entry): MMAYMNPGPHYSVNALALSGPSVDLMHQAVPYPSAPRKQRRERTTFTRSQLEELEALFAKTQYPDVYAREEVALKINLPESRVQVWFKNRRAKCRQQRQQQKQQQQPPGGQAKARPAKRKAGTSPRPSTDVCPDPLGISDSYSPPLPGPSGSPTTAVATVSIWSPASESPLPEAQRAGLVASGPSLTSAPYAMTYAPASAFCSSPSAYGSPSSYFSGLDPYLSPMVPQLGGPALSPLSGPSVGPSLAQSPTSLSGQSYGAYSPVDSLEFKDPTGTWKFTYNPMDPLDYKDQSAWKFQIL
ETV1, sequence (P50549 whole entry): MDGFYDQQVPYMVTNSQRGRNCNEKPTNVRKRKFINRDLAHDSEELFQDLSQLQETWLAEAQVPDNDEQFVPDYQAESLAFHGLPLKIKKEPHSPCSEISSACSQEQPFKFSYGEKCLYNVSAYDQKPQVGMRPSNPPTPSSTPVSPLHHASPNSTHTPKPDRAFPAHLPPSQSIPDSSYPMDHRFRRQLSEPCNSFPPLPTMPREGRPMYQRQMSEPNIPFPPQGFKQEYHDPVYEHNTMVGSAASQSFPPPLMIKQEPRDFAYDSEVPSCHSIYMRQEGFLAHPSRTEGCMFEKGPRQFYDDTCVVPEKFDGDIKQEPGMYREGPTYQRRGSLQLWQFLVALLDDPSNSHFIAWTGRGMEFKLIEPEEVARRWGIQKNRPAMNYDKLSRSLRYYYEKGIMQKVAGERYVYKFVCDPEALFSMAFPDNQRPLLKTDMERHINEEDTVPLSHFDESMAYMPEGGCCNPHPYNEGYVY
SPIB, sequence (Q01892 whole entry): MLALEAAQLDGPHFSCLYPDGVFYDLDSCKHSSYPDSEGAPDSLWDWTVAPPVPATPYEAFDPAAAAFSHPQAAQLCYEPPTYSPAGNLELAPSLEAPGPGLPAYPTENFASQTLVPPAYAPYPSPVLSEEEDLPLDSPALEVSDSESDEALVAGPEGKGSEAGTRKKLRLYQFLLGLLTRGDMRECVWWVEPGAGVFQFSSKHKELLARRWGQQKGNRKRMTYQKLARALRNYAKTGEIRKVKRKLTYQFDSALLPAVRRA

For the sequence AGGTAT, the binding signal was 1.06 fold enrichment (6-mer frequency, TF over GST control) with FLI1; 1.06 fold enrichment (6-mer frequency, TF over GST control) with ELK1; 1.07 fold enrichment (6-mer frequency, TF over GST control) in the experiment with GABPA; 1.04 fold enrichment (6-mer frequency, TF over GST control) with ERG; 1.04 fold enrichment (6-mer frequency, TF over GST control) with ELF1; 1.04 fold enrichment (6-mer frequency, TF over GST control) in the experiment with SPI1. Besides, the binding signal with SPIB was 1 fold enrichment (6-mer frequency, TF over GST control); with ETV5, 1.02 fold enrichment (6-mer frequency, TF over GST control); with HSF1, 1.07 fold enrichment (6-mer frequency, TF over GST control); with ELF4 it was 1.02 fold enrichment (6-mer frequency, TF over GST control); with ELK4, 1.03 fold enrichment (6-mer frequency, TF over GST control); with ETV2, 1.03 fold enrichment (6-mer frequency, TF over GST control). Moreover, the binding signal with ELF3 is 1.12 fold enrichment (6-mer frequency, TF over GST control); with CRX, 1.05 fold enrichment (6-mer frequency, TF over GST control); in the experiment with ETV1, 1.02 fold enrichment (6-mer frequency, TF over GST control).
